This is a sample that favours compounds with a hit; in the whole collection about 2.6% have one here.
PME-1 primary: PME-1 (human) inhibition; 320,000 compounds, 0.53% hits; recombinant PME-1, FP-Rh probe fluorescence polarization; inhibition, % at 5.9 µM; Q9Y570;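 active = inhibition above the campaign mean of all compounds plus 3 SD, cut at about 26% in these data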;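 also: competitive labeling of PME-1 active site by serine hydrolase directed probe; inhibitors block probe labeling so polarization falls and inhibition rises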
SIAE primary: blocks human sialic acid acetylesterase. SIAE FP-Rh probe binding, fluorescence polarization. inhibition, % at 9.66 µM. 370,000 compounds, 0.69% hits. AID 1053197;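 active = inhibition above a cutoff: mean of compounds within the control limits plus 3 SD of those, cut at about 17% in these data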
Target sequence (Q9HAT2 whole entry, looked up): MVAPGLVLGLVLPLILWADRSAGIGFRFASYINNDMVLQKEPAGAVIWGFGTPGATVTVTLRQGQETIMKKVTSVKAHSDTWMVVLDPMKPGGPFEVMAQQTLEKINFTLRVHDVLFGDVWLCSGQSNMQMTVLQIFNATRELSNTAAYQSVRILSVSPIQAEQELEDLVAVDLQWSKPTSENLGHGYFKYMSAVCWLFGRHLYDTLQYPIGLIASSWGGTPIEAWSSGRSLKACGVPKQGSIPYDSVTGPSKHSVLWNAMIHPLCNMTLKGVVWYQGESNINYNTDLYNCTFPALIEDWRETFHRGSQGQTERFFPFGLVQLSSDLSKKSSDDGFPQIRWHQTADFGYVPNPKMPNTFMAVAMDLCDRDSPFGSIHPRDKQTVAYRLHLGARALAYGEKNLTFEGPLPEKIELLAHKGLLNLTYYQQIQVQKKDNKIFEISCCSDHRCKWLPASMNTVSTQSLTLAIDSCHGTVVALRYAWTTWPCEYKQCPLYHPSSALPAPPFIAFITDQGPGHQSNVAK
PRMT1 FP inh: blocks human protein arginine methyltransferase 1; 370,000 compounds, 1.3% hits; inhibition, % at 2.79 µM; Q99873; AID 652257; recombinant PRMT1, activity-based probe fluorescence polarization;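 active = inhibition above about 21% made by adding two undisclosed values, limit read from the data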
PAD4 FP inh: inhibitors of human PAD4; Q9UM07; recombinant PAD4, RCA probe fluorescence polarization; inhibition, % at 6.36 µM; 330,000 compounds, 0.41% hits;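 active = percent inhibition above a cutoff equal to the mean of all tested compounds plus 3 SD, cut at about 15% in these data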
Fam108B counter: Fam108B inhibition, counter-screen for RBBP9 inhibitors; recombinant Fam108B, FP-Rh probe fluorescence polarization; inhibition, % at 9.51 µM; 300,000 compounds, 0.33% hits;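 active = inhibition above the screen mean inhibition plus 3 SD, computed separately per campaign, cut at about 18% in these data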;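 also: inhibitors lower polarization as less probe binds the enzyme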
TCR-CD3 inh: inhibitors of human TCR-CD3 interaction | TAMRA-labeled TCR probe fluorescence, biochemical | inhibition, % at 9.4 µM | 360,000 compounds, 0.37% hits | AID 651800; in the data active = inhibition above about 19%;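 also: recombinant mutant TCR 2C K166C tagged with TAMRA read by polarization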
PRMT1 confirm: confirmation of human PRMT1 inhibitors; inhibition, % at 2.79 µM; AID 687036; shares compounds with PRMT1 FP inh; recombinant His-PRMT1, activity-based probe fluorescence polarization; 3,300 compounds, 42% hits;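 active = mean inhibition across replicates above the hit cutoff derived for the earlier primary screen, cut at about 22% in these data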
Large screens that a line does not name were inactive (follow-up assays come after a bar, where shown).

COC(=O)[C@]12C[C@H](CC(=O)N3CCCCC3)C(=O)N(Cc3ccc(Cl)cc3Cl)C1=C[C@H](C(C)(C)C)O[C@@H]2C	none (no result: PME-1 primary, PAD4 FP inh, Fam108B counter, TCR-CD3 inh)
COc1cc(C)c2c(c1C=O)Oc1c(c(C)c(O)c3c1C(O)OC3=O)OC2=O (centres undefined)	PRMT1 FP inh 38 | PRMT1 confirm inactive
Cc1ccc(S(=O)(=O)c2c(N)n(Cc3ccco3)c3nc4ccccc4nc23)cc1C	PRMT1 FP inh 28 | PRMT1 confirm inactive
CCOC(=S)SCc1cn2cccc(C)c2n1	PRMT1 FP inh 57 | PRMT1 confirm inactive
CC1CCC2(CC1)CCN(CCCOC(=O)Nc1ccc3c(c1)OCO3)C2=O (centres undefined)	none (no result: PME-1 primary, PAD4 FP inh, Fam108B counter, TCR-CD3 inh)
O=C1C=C(Nc2ccc(O)cc2)C(=O)c2ccccc21	none
CCCCCn1nnnc1C1(C)CCSCC(=O)N1Cc1ccco1 (centres undefined)	none (no result: PME-1 primary, PAD4 FP inh, Fam108B counter, TCR-CD3 inh)
Cc1ccc(S(=O)(=O)N2c3ccccc3C[C@H]2CCC(=O)c2ccccc2)cc1	none (no result: PME-1 primary, PAD4 FP inh, Fam108B counter, TCR-CD3 inh)
Nc1c(S(=O)(=O)c2ccccc2)c2nc3ccccc3nc2n1Cc1ccco1	PRMT1 FP inh 33 | PRMT1 confirm inactive
Cc1cc(O)ccc1Nc1cc(-c2cccc(N(C)C)c2)ncn1	none (no result: PME-1 primary, PAD4 FP inh, Fam108B counter)
N#Cc1cc2c(nc1SCc1ccccc1)CCC2	none
COc1ccc(CCNC(=O)COC(=O)CSc2ccc([N+](=O)[O-])cc2)cc1OC	none (no result: Fam108B counter)
Cc1ccccc1-c1nc2ccccc2c(=O)n1/N=C/c1ccccc1[N+](=O)[O-]	PRMT1 FP inh 31 | PRMT1 confirm inactive
COC(=O)C[C@@H]1CC[C@@H]2[C@@H](COc3ccc(NC(=O)Nc4cccc(Cl)c4)cc3C(=O)N2C)O1	none (no result: PME-1 primary, PAD4 FP inh, Fam108B counter, TCR-CD3 inh)
CN1C2=N[C@@H](c3ccc4c(c3)OCO4)CC(=O)N2/C(=C\c2ccccc2)[C@H]1c1ccccc1	none (no result: PME-1 primary, PAD4 FP inh, Fam108B counter, TCR-CD3 inh)
CCN(CC)C1CC(=O)N(c2cccc(Cl)c2)C1=O (centres undefined)	PRMT1 FP inh 34 | PRMT1 confirm 29
CC(=O)Oc1ccc(N2C(=O)CC(N3CCOCC3)C2=O)cc1 (centres undefined)	PRMT1 FP inh 43 | PRMT1 confirm inactive
Cc1ccc(S(=O)(=O)c2cc(Nc3ccccc3)ccc2O)cc1	none
Cc1cc(NN)nc(NS(=O)(=O)c2ccc(Cl)cc2)n1	none
Cc1cc(-c2ccco2)n(-c2ccccc2)n1	PRMT1 FP inh 42.8 | PRMT1 confirm 21.4
O=C(Nc1ccc(C(O)(C(F)(F)F)C(F)(F)F)cc1)c1c(F)cccc1F	none (no result: PME-1 primary, PAD4 FP inh, Fam108B counter, TCR-CD3 inh)
N#Cc1cc2c(nc1SCc1ccncc1)CCC2	PRMT1 FP inh 37.5 | PRMT1 confirm inactive
Cc1ccc(NC2=C(Cl)C(=O)OC2NC(=O)c2ccccc2)cc1 (centres undefined)	none
Cc1c(N2C(=O)/C(=C/c3ccccc3)SC2=S)c(=O)n(-c2ccccc2)n1C	none
O=C(C1CCN(C2CC(=O)N(c3cccc(Cl)c3)C2=O)CC1)N1CCCC1 (centres undefined)	PRMT1 FP inh 30 | PRMT1 confirm inactive
Cc1cccc(N=C2NC(=O)/C(=C/C=C/c3ccco3)S2)c1	PRMT1 FP inh 28 | PRMT1 confirm inactive
COC(=O)[C@]12C[C@H](CC(=O)NCc3ccccc3)C(=O)N(Cc3ccc(Cl)cc3Cl)C1=C[C@H](COCc1ccccc1)O[C@@H]2C	none (no result: PME-1 primary, PAD4 FP inh, Fam108B counter, TCR-CD3 inh)
Nc1c(C(=O)N/N=C/c2cccnc2)oc2nc(-c3ccco3)cc(-c3ccco3)c12	PRMT1 FP inh 46 | PRMT1 confirm inactive
CN(C)CCCN(C(=O)c1ccc(S(=O)(=O)N2CCc3ccccc32)cc1)c1nc2c(Cl)cccc2s1	PRMT1 FP inh 33 | PRMT1 confirm inactive
O=C(CSc1nnc(-c2ccccn2)n1-c1ccccc1)c1ccc(F)cc1	none (no result: PME-1 primary, PAD4 FP inh, Fam108B counter, TCR-CD3 inh)
CCCCCCNC(=O)c1cc(-c2ccco2)nc2ccccc12	PRMT1 FP inh 42.2 | PRMT1 confirm inactive
Cc1ccc(NC(=O)c2sc3nc4c(c(-c5ccco5)c3c2N)CCC4)cc1	none
COc1ccc(NC(=O)/C=C/c2ccc(C)o2)cc1S(=O)(=O)N1CCOCC1	PRMT1 FP inh 45.0 | PRMT1 confirm 29.7
CCOC(=O)N1CCN(C(=O)C[C@@H]2C(=O)N3CCCC4=C3[C@@]2(C(=O)OC)CCCC4)CC1	none (no result: PME-1 primary, PAD4 FP inh, Fam108B counter, TCR-CD3 inh)
NC(=S)NN=Cc1ccc(-c2ccc(S(=O)(=O)Nc3ncccn3)cc2)o1	PRMT1 FP inh 32 (no result: PME-1 primary, Fam108B counter) | PRMT1 confirm inactive
CCCOC(=O)C1=C(C)N(C)C(=O)NC1c1cc2c(cc1[N+](=O)[O-])OCO2 (centres undefined)	PRMT1 FP inh 26.9 | PRMT1 confirm 22.0
Oc1[nH]c(=S)sc1C=C1N=c2ccccc2=N1	none
Cc1ccc(S(=O)(=O)/N=C2/NC(=O)/C(=C/c3cccnc3)S2)cc1	none
NS(=O)(=O)c1ccc(CCNC(=O)c2ccc[nH]c2=S)cc1	PRMT1 FP inh 38.6 | PRMT1 confirm inactive
CC1CCN(S(=O)(=O)c2ccc3c(c2)N(C)C(=O)CC(=O)N3C)CC1	PRMT1 FP inh 47.2 | PRMT1 confirm 44.2
N#CC1=C(N)OC2=C(CC/C2=C\c2ccccc2)C1c1ccccc1 (centres undefined)	PRMT1 FP inh 27 | PRMT1 confirm 48
CC1=C(C(=O)O)N2C(=O)C(NC(=O)c3ccn(C)n3)C2SC1 (centres undefined)	none
Cc1cc(-c2ccccc2)n(-c2ccccc2)n1	none
COC(=O)c1cc(C(C)c2c[nH]c3ccccc23)n2ccccc12 (centres undefined)	none (no result: PME-1 primary, PAD4 FP inh, Fam108B counter, TCR-CD3 inh)
O=C(c1ccco1)N1CCN(C(=O)c2ccc(-c3ccc([N+](=O)[O-])cc3)o2)CC1	PRMT1 FP inh 30 (no result: PME-1 primary, Fam108B counter) | PRMT1 confirm 27
CC(C)CNC(=O)C1Nc2ccc(OC(F)(F)F)cc2C2C=CCC12 (centres undefined)	none
CN1C(=O)CC(=O)N(C)c2cc(S(=O)(=O)N(C)Cc3ccccc3)ccc21	PRMT1 FP inh 54.2 | PRMT1 confirm 36.3
CC12CCC(C(=NO)C1=O)C2(C)C (centres undefined)	none (no result: PME-1 primary, PAD4 FP inh, Fam108B counter)
CCc1ccc(NC(=O)c2nc(S(=O)(=O)Cc3ccccc3)ncc2Cl)cc1	PRMT1 FP inh 31 | PRMT1 confirm 26
Cn1cnc([N+](=O)[O-])c1S(=O)(=O)c1ccc(Cl)cc1	PRMT1 FP inh 44.4 (no result: PME-1 primary, PAD4 FP inh, Fam108B counter) | PRMT1 confirm inactive
NS(=O)(=O)c1ccc(CCNC(=O)c2cc(-c3ccco3)nc3ccccc23)cc1	PRMT1 FP inh 51.3 (no result: Fam108B counter) | PRMT1 confirm inactive
COC(=O)NNC(=O)c1ccc(Cl)cc1Cl	none
O=C(c1cccc(F)c1)N(Cc1ccccn1)CC1CCCO1 (centres undefined)	none (no result: PME-1 primary, PAD4 FP inh, Fam108B counter, TCR-CD3 inh)
Cc1c(N2C(=O)/C(=C/C3CC=CCC3)SC2=S)c(=O)n(-c2ccccc2)n1C (centres undefined)	PRMT1 FP inh 38.6 | PRMT1 confirm 25.9
CCN(CC)CCCNc1ccc2ncn3c4ccc(O)cc4c(=O)c1c23	PRMT1 FP inh 116 (no result: PME-1 primary, PAD4 FP inh, Fam108B counter) | PRMT1 confirm 133
C[C@H](O)[C@@H]1CN2CCc3c([nH]c4c(-c5ccccc5)cccc34)[C@@H]2C[C@@H]1N(C)C(=O)c1ccco1	none (no result: PME-1 primary, PAD4 FP inh, Fam108B counter, TCR-CD3 inh)
